# Data reported in PubChem BioAssay.
# For part of these data: Results with a measured potency or affinity are listed apart. Some of the results follow. Calls of active or inactive are those of the source.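 The calls were made as follows, unless noted: active = fitted half-maximal concentration within 10 nM to 100 µM, steepness 0.5 to 2, significant signal drop, low assay interference; inactive = the rest.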
# Assays:
# [1] = target: Cell division control protein 42 homolog (Homo sapiens) (UniProt P60953); assay: activated mutant Cdc42 GTP-binding inhibitors, dose response, biochemical, multiplex bead flow cytometry, Bodipy-FL-GTP (AID 1333;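 active = fitted half-maximal concentration within the tested dose range, moderate curve steepness, a statistically real signal drop, and little compound fluorescence or tag-binding interference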)
# Sequence of Cell division control protein 42 homolog (Homo sapiens) (P60953 whole entry, looked up): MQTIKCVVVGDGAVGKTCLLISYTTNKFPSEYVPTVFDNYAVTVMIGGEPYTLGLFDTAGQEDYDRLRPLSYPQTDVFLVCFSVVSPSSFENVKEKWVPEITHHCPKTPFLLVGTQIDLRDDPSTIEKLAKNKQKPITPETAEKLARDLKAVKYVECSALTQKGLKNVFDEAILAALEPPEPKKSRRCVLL
# [2] = target: Cell division control protein 42 homolog (Homo sapiens) (UniProt P60953); assay: wildtype Cdc42 GTP-binding inhibitors, dose response, biochemical, multiplex bead flow cytometry, Bodipy-FL-GTP (AID 1334;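 active = fitted half-maximal concentration within the tested range, moderate curve steepness, significant signal drop, and little compound fluorescence or bead-linkage interference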); conditions: bead-based flow cytometry, Bodipy-FL-GTP binding to GST-Cdc42; at 100 µM (top of the series) unless noted
# [3] = target: GTPase HRas (Homo sapiens) (UniProt P01112); assay: inhibitors of GTP binding to wildtype Ras, dose response, biochemical, multiplex bead flow cytometry (AID 1335); conditions: bead-based flow cytometry, Bodipy-GTP binding to GST-Ras; at 100 µM (top of the series) unless noted
# Sequence of GTPase HRas (Homo sapiens) (P01112 whole entry, looked up): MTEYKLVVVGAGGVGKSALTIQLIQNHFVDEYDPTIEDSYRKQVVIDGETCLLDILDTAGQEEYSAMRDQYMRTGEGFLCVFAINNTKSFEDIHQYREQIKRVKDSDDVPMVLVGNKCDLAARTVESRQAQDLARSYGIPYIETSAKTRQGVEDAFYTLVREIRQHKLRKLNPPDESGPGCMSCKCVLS
# [4] = system: Ras-related protein Rab-7a (dog), GTP binding; assay: Rab7 GTP binding inhibitors, potency, dose response, biochemical, wildtype, multiplex bead flow cytometry (AID 1336; call rule not given here)
# [5] = target: GTPase HRas (Homo sapiens) (UniProt P01112); assay: activated Ras mutant GTP binding inhibitors, dose response, biochemical, multiplex bead flow cytometry (AID 1341;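 active = dose-response curve with midpoint inside the tested range, moderate steepness, significant amplitude and little compound fluorescence or bead-attachment interference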;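 also: GST-tagged constitutively activated Ras mutant immobilized on beads and multiplexed with other GTPases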)
# [6] = target: Ras-related C3 botulinum toxin substrate 1 (Homo sapiens) (UniProt P63000); assay: wildtype Rac1 GTP binding inhibitors, dose response, biochemical, multiplex bead flow cytometry (AID 1340;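 active = dose curve with midpoint inside tested range, moderate steepness, plateau gap beyond fit error, low compound glow and bead-link interference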); conditions: GST-Rac1 beads, Bodipy-FL-GTP binding; at 100 µM (top of the series) unless noted
# [7] = inhibitors of CD8+ T cell-vesicle binding, pilot screen, LFA-1/ICAM-1 modulator project, MLPCN validation set, flow cytometry (AID 2523;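 active = response below a set limit, under 55% cells CD8-positive and vesicle-bound, and CD8 cells' 90th-percentile brightness under 279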;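 as to vesicle binding response: mean PE anti-B7-1 fluorescence of CD8+ cells relative to row control; 100% = QL9-loaded vesicles with DMSO vehicle in the same plate row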); conditions: 2C mouse CD8+ T cells, at 7 µM, stronger effect = lower value; double positive events: measured here: CD8+/vesicle+ event percentage
# [8] = superoxide lowering in aged yeast cells, pilot screen, validation compound set (AID 2706;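 active = superoxide response below 65% of plate, a cut near 3 SD across the whole screen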;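 also: yeast exposed to compound for one week at 30 degrees C before staining; 100% = mean of all compound wells on the same plate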); conditions: S. cerevisiae aging, superoxide DHE fluorescence; at 10 µM; stronger effect = lower value
# [9] = target: Beta-adrenergic receptor kinase 1 (Homo sapiens) (UniProt P25098); assay: GRK2 binders displacing RNA aptamer, biochemical, validation, human GRK2, bead flow cytometry (AID 488806;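 active = aptamer binding inhibition above 30%, about 3 SD of noise from non-fluorescent compounds; inactive = inhibition at or below 30%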); conditions: bead-bound GRK2, FAM-aptamer displacement, at 10 µM, stronger effect = higher value
# Sequence of Beta-adrenergic receptor kinase 1 (Homo sapiens) (P25098 whole entry, looked up): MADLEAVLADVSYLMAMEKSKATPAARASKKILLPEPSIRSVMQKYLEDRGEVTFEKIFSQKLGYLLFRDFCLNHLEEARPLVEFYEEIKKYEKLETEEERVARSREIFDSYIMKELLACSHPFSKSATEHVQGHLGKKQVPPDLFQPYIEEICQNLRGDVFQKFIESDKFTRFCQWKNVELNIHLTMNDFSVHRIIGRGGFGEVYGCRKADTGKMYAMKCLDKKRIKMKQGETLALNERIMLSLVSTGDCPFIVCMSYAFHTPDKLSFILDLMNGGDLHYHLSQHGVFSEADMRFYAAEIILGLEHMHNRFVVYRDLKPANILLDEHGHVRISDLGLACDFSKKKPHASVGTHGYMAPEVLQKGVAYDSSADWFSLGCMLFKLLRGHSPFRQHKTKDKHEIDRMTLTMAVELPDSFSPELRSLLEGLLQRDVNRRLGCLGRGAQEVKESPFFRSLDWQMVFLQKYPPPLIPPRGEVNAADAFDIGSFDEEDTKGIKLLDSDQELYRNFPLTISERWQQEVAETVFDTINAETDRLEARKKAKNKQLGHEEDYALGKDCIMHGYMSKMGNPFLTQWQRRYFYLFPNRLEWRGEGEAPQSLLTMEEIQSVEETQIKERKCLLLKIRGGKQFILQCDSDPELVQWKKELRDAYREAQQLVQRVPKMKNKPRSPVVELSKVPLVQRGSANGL
# [10] = target: Beta-2 adrenergic receptor (Homo sapiens) (UniProt P07550); assay: beta2AR agonists driving receptor internalization, pilot screen, cell-based, FAP fluorogen, flow cytometry, validation set (AID 504459;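 active = percent response above 42, roughly 3 SD of non-fluorescent test compounds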;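 also: agonist-driven loss of surface beta2AR via internalization measured by FAP dye flow cytometry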); conditions: Am2.2-beta2AR cells, FAP surface receptor flow cytometry; at 10 µM; stronger effect = higher value
# Sequence of Beta-2 adrenergic receptor (Homo sapiens) (P07550 whole entry, looked up): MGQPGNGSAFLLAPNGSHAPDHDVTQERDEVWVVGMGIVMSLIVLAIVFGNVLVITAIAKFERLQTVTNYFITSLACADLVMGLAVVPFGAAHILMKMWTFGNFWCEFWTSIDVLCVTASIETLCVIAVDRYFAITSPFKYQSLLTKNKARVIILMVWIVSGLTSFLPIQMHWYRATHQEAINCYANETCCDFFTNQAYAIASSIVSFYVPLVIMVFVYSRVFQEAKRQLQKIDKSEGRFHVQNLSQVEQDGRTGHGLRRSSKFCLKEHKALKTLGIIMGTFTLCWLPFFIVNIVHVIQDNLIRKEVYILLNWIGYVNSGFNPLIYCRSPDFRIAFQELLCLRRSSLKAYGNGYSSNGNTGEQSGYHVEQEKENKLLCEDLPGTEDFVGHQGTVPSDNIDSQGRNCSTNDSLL
# [11] = target: AP-2 complex subunit beta (Homo sapiens) (UniProt P63010); assay: inhibitors of arrestin peptide binding to AP2, pilot screen, biochemical, validation set, GST-AP2 beads, flow cytometry (AID 504541;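 active = inhibition above 54%, about 3 SD of non-fluorescent compounds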;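 also: AP2 carries R879A mutation and is captured from E. coli lysate; bead-bound FITC arrestin peptide fluorescence measuring arrestin peptide binding to AP2; 0% = DMSO wells and 100% = excess unlabeled arrestin peptide control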); conditions: FITC arrestin peptide, at 10 µM, stronger effect = higher value, AP2 beta2 appendage fragment, R879A mutant
# Sequence of AP-2 complex subunit beta (Homo sapiens) (P63010 whole entry, looked up, the tested form may be a part, one chain of several): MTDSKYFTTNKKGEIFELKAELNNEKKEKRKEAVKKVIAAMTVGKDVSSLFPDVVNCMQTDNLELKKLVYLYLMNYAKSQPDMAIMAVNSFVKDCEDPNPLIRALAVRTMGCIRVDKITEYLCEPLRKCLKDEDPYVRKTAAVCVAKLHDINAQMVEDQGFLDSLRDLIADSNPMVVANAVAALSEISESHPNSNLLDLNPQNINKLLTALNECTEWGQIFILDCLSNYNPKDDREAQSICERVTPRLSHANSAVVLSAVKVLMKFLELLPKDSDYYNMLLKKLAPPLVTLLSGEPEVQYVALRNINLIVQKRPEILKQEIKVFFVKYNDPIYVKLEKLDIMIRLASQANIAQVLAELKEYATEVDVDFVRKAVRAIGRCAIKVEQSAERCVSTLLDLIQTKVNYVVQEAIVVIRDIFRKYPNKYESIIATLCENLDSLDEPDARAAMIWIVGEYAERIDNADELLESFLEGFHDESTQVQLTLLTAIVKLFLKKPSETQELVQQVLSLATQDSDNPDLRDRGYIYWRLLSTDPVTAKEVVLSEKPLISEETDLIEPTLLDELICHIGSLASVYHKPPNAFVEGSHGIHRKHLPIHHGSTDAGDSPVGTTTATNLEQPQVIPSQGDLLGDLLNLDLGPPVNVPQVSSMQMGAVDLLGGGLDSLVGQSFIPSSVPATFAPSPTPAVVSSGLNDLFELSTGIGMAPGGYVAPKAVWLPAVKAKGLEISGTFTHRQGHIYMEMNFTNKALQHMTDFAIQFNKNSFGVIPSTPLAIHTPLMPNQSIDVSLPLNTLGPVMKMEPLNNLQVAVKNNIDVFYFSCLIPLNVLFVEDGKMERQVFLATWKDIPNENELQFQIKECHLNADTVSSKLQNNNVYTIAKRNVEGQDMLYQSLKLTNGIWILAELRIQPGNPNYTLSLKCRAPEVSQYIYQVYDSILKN
# [12] = yeast V-ATPase proton transport modulators, S. cerevisiae, pHLuorin, HTS validation (AID 504600; in the data active = response above about 15%;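 also: plate controls were DMSO for no effect and reference compound for full effect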); conditions: S. cerevisiae pHLuorin cytosolic pH, at 10 µM, stronger effect = higher value
# [13] = system: anti-desmoglein-3 scFv antibody binding to human DSG3; assay: inhibitors of anti-DSG3 scFv binding to DSG3, pilot screen, biochemical, validation compound set, bead-based, flow cytometry (AID 588368;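 active = binding below the plate cutoff, the plate median minus 3 SD, with a reading above zero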;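 also: signal is the median channel fluorescence of bead-bound GFP antibody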); conditions: Protein G beads, DSG3-Fc, scFv-GFP binding, at 10 µM, stronger effect = lower value
# [14] = inhibitors of fungal efflux pumps CDR1, CDR2, MDR1, pilot screen, validation compound set, multiplex, phenotypic (AID 588506;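 active = efflux inhibition above 0.42, the validation set average plus 4 SD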;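 also: Nile Red retained in cells so higher fluorescence means more efflux inhibition; 0 = negative control wells and 1 = enniatin B 25 µM full block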); conditions: S. cerevisiae pump-expressing triplex, Nile Red efflux flow cytometry; at 10 µM; stronger effect = higher value; the pumps come from Candida albicans
# [15] = target: ATP-binding cassette sub-family B member 6 (Homo sapiens) (UniProt Q9NP58); assay: ABCB6 transporter inhibitors, pilot screen, K562-ABCB6 cells, flow cytometry, validation set (AID 588550;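 active = inhibition above the screen-wide mean plus 3 SD, about 51%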;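 also: 0% = DMSO wells and 100% = benzethonium chloride 70 µM positive control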); conditions: K562-ABCB6 porphyrin accumulation, 1 h, at 10 µM, stronger effect = higher value
# Sequence of ATP-binding cassette sub-family B member 6 (Homo sapiens) (Q9NP58 whole entry, looked up): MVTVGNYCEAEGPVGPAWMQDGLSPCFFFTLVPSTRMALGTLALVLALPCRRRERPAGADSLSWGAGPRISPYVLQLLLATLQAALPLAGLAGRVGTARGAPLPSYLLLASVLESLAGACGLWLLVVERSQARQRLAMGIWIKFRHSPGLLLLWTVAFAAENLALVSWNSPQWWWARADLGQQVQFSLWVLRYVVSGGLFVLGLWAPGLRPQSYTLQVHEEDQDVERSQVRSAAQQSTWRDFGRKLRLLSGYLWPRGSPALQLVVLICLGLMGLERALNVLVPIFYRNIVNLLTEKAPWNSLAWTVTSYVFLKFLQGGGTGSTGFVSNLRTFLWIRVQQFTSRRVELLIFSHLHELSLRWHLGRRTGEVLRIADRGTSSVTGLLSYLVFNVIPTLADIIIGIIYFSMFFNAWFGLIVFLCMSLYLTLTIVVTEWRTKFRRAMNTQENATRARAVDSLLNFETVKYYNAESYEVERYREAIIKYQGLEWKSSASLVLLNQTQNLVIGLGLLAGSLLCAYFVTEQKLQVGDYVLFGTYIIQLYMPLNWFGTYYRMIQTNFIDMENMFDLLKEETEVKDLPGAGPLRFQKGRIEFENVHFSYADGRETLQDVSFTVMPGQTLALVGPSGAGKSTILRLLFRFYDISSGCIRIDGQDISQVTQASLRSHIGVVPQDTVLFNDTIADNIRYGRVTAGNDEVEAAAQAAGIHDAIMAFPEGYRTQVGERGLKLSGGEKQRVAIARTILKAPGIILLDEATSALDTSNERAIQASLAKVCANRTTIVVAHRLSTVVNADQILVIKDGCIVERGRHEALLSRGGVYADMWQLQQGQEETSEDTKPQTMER
# [16] = promoters of myeloid differentiation in arrested cells, primary screen, cell-based, GFP/MAC1 double positive, flow cytometry, validation set (AID 588685;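 active = differentiation response of at least 50%, scaled between solvent and reference control, from cells with both markers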;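 also: compound exposure lasts four days before antibody staining and flow analysis; 0% = DMSO wells and 100% = 5 µM fulvestrant positive control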); conditions: ER-HoxA9 marrow cells, stronger effect = higher value, normalized: vehicle 0, fulvestrant 100
# [17] = LAP4-GFP expression modulators in yeast, confirmation, cell-based, second cherry pick, flow cytometry (AID 2621;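 active = GFP signal as percent of the solvent control above about 150%, meaning raised reporter expression, limit read from the data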;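 also: ratio of well median GFP fluorescence to plate DMSO mean so 100% = DMSO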); conditions: S. cerevisiae LAP4-GFP strain, 3 h, at 10 µM, stronger effect = higher value
# [18] = modulators of MEP2-GFP levels in yeast, confirmation, S. cerevisiae, flow cytometry GFP, second cherry picks (AID 2622;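 active = GFP signal above 150% of the solvent control wells, that is a rise of more than half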;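 also: median channel GFP fluorescence of all gated yeast cells per well; ratio of median GFP to plate DMSO average so 100% = DMSO level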); conditions: S. cerevisiae MEP2-GFP strain, 3 h, at 10 µM, stronger effect = higher value
# [19] = RPL19A-GFP modulators in TOR pathway yeast, confirmation, cell-based, S. cerevisiae, flow cytometry, second cherry pick (AID 2623;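 active = under 65% GFP response relative to DMSO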;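 also: median GFP channel fluorescence per well over the all cells gate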); conditions: S. cerevisiae RPL19A-GFP strain, 3 h, at 10 µM, stronger effect = lower value, 100% means same as DMSO wells
# [20] = modulators of CIT2-GFP expression in yeast, confirmation, flow cytometry, second cherry pick, single plex (AID 2624;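 active = GFP response vs DMSO above about 150%, limit read from the data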;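 also: median green fluorescence per well over all gated yeast cells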); conditions: S. cerevisiae CIT2-GFP strain, 3 h, at 10 µM, stronger effect = higher value, DMSO control wells read 100%
# [21] = AGP1-GFP expression modulators, hit retest, confirmation, cell-based, flow cytometry, S. cerevisiae, cherry pick set 2 (AID 2643;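 active = over 150 percent of DMSO response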;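 also: median GFP channel fluorescence over all cells without mother daughter split; sample median GFP divided by mean DMSO control so 100% equals DMSO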); conditions: S. cerevisiae AGP1-GFP strain, 3 h, at 10 µM, stronger effect = higher value
# [22] = compound autofluorescence in yeast s288c, dose response, artefact control for yeast TOR pathway GFP screen, s288c strain (AID 2757;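 active = fluorescence span over the dose series, or activity score, above about 33, limit read from the data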;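 also: thousands of bead-calibrated equivalent soluble fluorophore molecules from median cell fluorescence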); conditions: S. cerevisiae s288c, 520 nm autofluorescence, flow cytometry, 3 h; at 33 µM; stronger effect = higher value; zero means same as solvent-only cells
# [23] = RPL19A-GFP modulators, yeast TOR pathway, confirmation, cell-based, S. cerevisiae, flow cytometry, cherry picks, mother/daughter gates (AID 2270;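 active = GFP response below 50% of the DMSO control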); conditions: S. cerevisiae RPL19A-GFP strain, 3 h, at 10 µM, stronger effect = lower value, 100 = same GFP as DMSO wells
# [24] = LAP4-GFP expression modulators in yeast, confirmation, cell-based, cherry picks, flow cytometry, mother/daughter gates (AID 2271;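 active = GFP response above 150% of the DMSO control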;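 also: ratio of sample to DMSO plate mean so 100% equals DMSO level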); conditions: S. cerevisiae LAP4-GFP strain, 3 h, at 10 µM, stronger effect = higher value, 100 means same as DMSO control
# [25] = modulators of MEP2-GFP levels in yeast, confirmation, S. cerevisiae, flow cytometry GFP, cherry picks (AID 2272;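 active = GFP response above 150% of the DMSO control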;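 also: ratio of well signal to plate DMSO mean so 100% equals DMSO level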); conditions: S. cerevisiae MEP2-GFP strain, 3 h, at 10 µM, stronger effect = higher value
# [26] = AGP1-GFP expression modulators, hit retest, confirmation, cell-based, flow cytometry, S. cerevisiae, cherry picks (AID 2273;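 active = GFP response above 150% of the DMSO level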;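 also: median GFP channel fluorescence over the whole cell population gate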); conditions: S. cerevisiae AGP1-GFP strain, 3 h, at 10 µM
# [27] = modulators of CIT2-GFP expression in yeast, confirmation, S. cerevisiae, GFP fusion, cherry picks, mother/daughter gates (AID 2274;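 active = GFP response above 150% of the DMSO level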); conditions: S. cerevisiae CIT2-GFP strain, flow cytometry, 3 h, at 10 µM, stronger effect = higher value
# [28] = measured here: daughter cell gate
# [29] = measured here: mother cell gate
# [30] = measured here: daughter cell gate response
# [31] = measured here: mother cell gate response
smiles,measurement,setting,value
NC(=S)N=Nc1c(O)[nH]c2ccc(F)cc12,outcome,[1],inactive
same,"fluorescence, percent of control (lower = inhibition)",[2],30.2%
same,"GTP binding, percent of control",[3],64.9%
same,outcome,[4],inactive
same,outcome,[5],inactive
COc1ccccc1C(=O)N=Nc1c(O)[nH]c2ccc([N+](=O)[O-])cc12,outcome,[1],inactive
same,"fluorescence, percent of control (lower = inhibition)",[2],23.9%
same,"GTP binding, percent of control",[3],51.1%
same,outcome,[4],inactive
same,"GTP binding signal, raw median fluorescence (lower = inhibition) (MCF (arbitrary fluorescence units))",[6],115
same,outcome,[5],inactive
CCN1/C(=C/C=C/C=C/c2sc3ccccc3[n+]2CC)Sc2ccccc21,outcome,[1],inactive
same,"fluorescence, percent of control (lower = inhibition)",[2],1.8%
same,"GTP binding, percent of control",[3],2%
same,"GTP binding, % of control",[4],4.4% [at 3.7 µM] (inactive)
same,"GTP binding signal, raw median fluorescence (lower = inhibition) (MCF (arbitrary fluorescence units))",[6],1.8
same,outcome,[5],inactive
same,double positive events,[7],81.6%
same,vesicle binding response,[7],109% (inactive)
same,superoxide response (% of plate),[8],89.6% (inactive)
same,aptamer binding inhibition,[9],39% (active)
same,response,[10],-16.6% (inactive)
same,inhibition,[11],75.8% (active)
same,response,[12],-3.07% (inactive)
same,binding (% of control),[13],121% (inactive)
same,efflux inhibition (fraction of control),[14],0.73 (active)
same,inhibition,[15],10% (inactive)
same,differentiation response,[16],7.37% (inactive)
CC(C)Oc1ccc(/C=N/NC(=O)c2ccc(N(Cc3ccccc3)S(C)(=O)=O)cc2)cc1,outcome,[1],inactive
same,"fluorescence, percent of control (lower = inhibition)",[2],43.8%
same,"GTP binding, percent of control",[3],57.5%
same,outcome,[4],inactive
same,outcome,[5],inactive
COc1ccc(/C=C/C(=O)c2cc(Br)ccc(=O)c2O)cc1,outcome,[1],inactive
same,"fluorescence, percent of control (lower = inhibition)",[2],28.6%
same,"GTP binding, percent of control",[3],73%
same,outcome,[4],inactive
same,"GTP binding signal, raw median fluorescence (lower = inhibition) (MCF (arbitrary fluorescence units))",[6],226
same,outcome,[5],inactive
same,GFP response vs DMSO,[17],169% (active)
same,GFP response vs DMSO,[18],185% (active)
same,GFP response vs DMSO,[19],77.3% (inactive)
same,GFP response vs DMSO,[20],191% (active)
same,percent response vs DMSO,[21],80% (inactive)
same,fluorescence change (kMESF span),[22],68.2 (active)
COc1ccc(C(=O)/C=C/Nc2ccc(S(=O)(=O)Nc3nc(C)cc(C)n3)cc2)cc1OC,outcome,[1],inactive
same,"fluorescence, percent of control (lower = inhibition)",[2],39.1%
same,"GTP binding, percent of control",[3],80%
same,outcome,[4],inactive
same,outcome,[5],inactive
COc1cccc2sc(Nc3nc(-c4ccccn4)cs3)nc12,outcome,[1],inactive
same,"fluorescence, percent of control (lower = inhibition)",[2],34.8%
same,"GTP binding, percent of control",[3],80.4%
same,outcome,[4],inactive
same,"GTP binding signal, raw median fluorescence (lower = inhibition) (MCF (arbitrary fluorescence units))",[6],194
same,outcome,[5],inactive
same,GFP response vs DMSO,[23],107% (inactive)
same,GFP response vs DMSO,[23]; [28],99.5%
same,GFP response vs DMSO,[23]; [29],96.6%
same,GFP response relative to DMSO,[24],254% (active)
same,GFP response relative to DMSO,[24]; [30],201%
same,GFP response relative to DMSO,[24]; [31],240%
same,GFP response vs DMSO,[25],124% (inactive)
same,"GFP response, % of DMSO",[26],104% (inactive)
same,"GFP response, % of DMSO",[27],96.5% (inactive)
same,"GFP response, % of DMSO",[27]; [28],99.7%
same,"GFP response, % of DMSO",[27]; [29],88%
CC(C)(C)c1ccc(C(=O)CC(Sc2ccc(Cl)cc2)C(=O)O)cc1 (centres undefined),outcome,[1],inactive
same,"fluorescence, percent of control (lower = inhibition)",[2],30.3%
same,"GTP binding, percent of control",[3],79.2%
same,outcome,[4],inactive
same,"GTP binding signal, raw median fluorescence (lower = inhibition) (MCF (arbitrary fluorescence units))",[6],285
same,outcome,[5],inactive
same,GFP response vs DMSO,[23],100% (inactive)
same,GFP response vs DMSO,[23]; [28],97.1%
same,GFP response vs DMSO,[23]; [29],100%
same,GFP response relative to DMSO,[24],120% (inactive)
same,GFP response relative to DMSO,[24]; [30],112%
same,GFP response relative to DMSO,[24]; [31],125%
same,GFP response vs DMSO,[25],101% (inactive)
same,"GFP response, % of DMSO",[26],98.4% (inactive)
same,"GFP response, % of DMSO",[27],79.7% (inactive)
same,"GFP response, % of DMSO",[27]; [28],79.4%
same,"GFP response, % of DMSO",[27]; [29],77.8%
